Experimental data published in PubChem BioAssay (NCATS).
Inconclusive results are not listed. Entries that show only a call come without a potency. Activity calls are given as the source filed them. The call rests on the fitted dose curve.

Assay: Primary qHTS for Vero E6 cytotoxicity: counterscreen for inhibitors of SARS-S pseudo-typed particle cell entry (AID 1479150)
Conditions: cell viability; series mostly up to 57.1 µM

Row | SMILES | Potency | outcome
1 | CN(C)[C@@H]1C(=O)C(C(N)=O)=C(O)[C@@]2(O)C(=O)C3=C(O)c4c(O)ccc(Cl)c4[C@@H](O)[C@H]3C[C@@H]12 | inactive | –
2 | Cc1cc(C)cc(OCC2CNC(=O)O2)c1 (stereo unspecified) | inactive | –
3 | CN/C(=C\[N+](=O)[O-])NCCSCc1ccc(CN(C)C)o1 | inactive | –
4 | NS(=O)(=O)c1cc2c(cc1Cl)NC=NS2(=O)=O | inactive | –
5 | COc1ccccc1OCC(O)COC(N)=O (stereo unspecified) | inactive | –
6 | C[C@@H](c1ncncc1F)C(O)(Cn1cncn1)c1ccc(F)cc1F (stereo partly specified) | inactive | –
7 | NNCCc1ccccc1 | inactive | –
8 | CC(=O)SC[C@@H](C)C(=O)N1CCC[C@H]1C(=O)N[C@@H](Cc1ccccc1)C(=O)O | inactive | –
9 | CC(=O)OCC(CCn1cnc2cnc(N)nc21)COC(C)=O | inactive | –
10 | N[C@@H](C(=O)N[C@@H]1C(=O)N2C(C(=O)O)=C(Cl)CS[C@H]12)c1ccccc1 | – | inactive [at 11.4 µM]
11 | O=C1NC(=O)C(c2ccccc2)(c2ccccc2)N1 | inactive | –
12 | COC(=O)[C@@H]1CC2=CC(=O)CC[C@]2(C)[C@@]23O[C@@H]2C[C@@]2(C)[C@@H](CC[C@@]24CCC(=O)O4)[C@H]13 | inactive | –
13 | CN(CCOc1ccc(CC2SC(=O)NC2=O)cc1)c1ccccn1 (stereo unspecified) | inactive | –
14 | CN(C)CCCN1c2ccccc2CCc2ccc(Cl)cc21 | inactive | –
15 | CCOc1ccc2ccccc2c1C(=O)N[C@@H]1C(=O)N2[C@@H]1SC(C)(C)[C@@H]2C(=O)O | inactive | –
16 | CO/N=C(\C(=O)N[C@@H]1C(=O)N2C(C(=O)O)=C(CSc3nc(=O)c(O)nn3C)CS[C@H]12)c1csc(N)n1 | inactive | –
